± gives the standard deviation of the averaged measurements.
How the values were obtained:
Experiment in all cases: growth (OD600 after 10 h); higher = more growth (less inhibition)
[1] = system: E. coli TESEC Alr+ wild-type control; settings: compound 0.1 mM; raw OD600 reference: median of DMSO wells 0.241, cell-free background 0.041
Method: (§1)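 TESEC Mtb Alr E. coli, or the Alr+ wild-type control, in 384-well plates with Prestwick library compounds at 0.1 mM and 1% DMSO, across arabinose induction levels of 1E3 to 1E7 nM. Growth is read as OD600 after 10 h at 37 °C in triplicate biological replicates.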

E. coli TESEC Mtb Alr [2] = settings: compound 0.1 mM
Method: as §1

E. coli TESEC Mtb Asd = settings: compound 0.1 mM
Method: (§2)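 TESEC E. coli strains in which the native enzyme is deleted and replaced by arabinose-inducible Mtb Asd, DapB, CysH or TrpD, each grown in its selective medium. Strains were screened against the Prestwick library at 0.1 mM and 1% DMSO in 384-well format at low and high arabinose induction. Growth is read as OD600 after 10 h in triplicate.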

E. coli TESEC Mtb DapB = settings: compound 0.1 mM
Method: as §2

[3] = system: E. coli TESEC Alr+ wild-type control; settings: compound 0.1 mM; raw OD600 reference: median of DMSO wells 0.49, cell-free background 0.052
Method: (§3)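 TESEC Mtb Alr E. coli (ΔaraC ΔtolC ΔentC Δalr ΔdadX, arabinose-inducible Mtb Alr) or the Alr+ wild-type control strain, grown in defined M9-fructose medium without D-alanine in 96-well plates with Prestwick library compounds at 0.1 mM and 1% DMSO. Low Alr induction is 0.1 µM arabinose and high induction is 10 mM arabinose.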

E. coli TESEC Mtb Alr [4] = settings: compound 0.1 mM; remark: listed apart in the source
Method: as §3

[5] = arabinose 1000 nM, raw OD600 reference: median of DMSO wells 0.294, cell-free background 0.041
[6] = arabinose 10000 nM, raw OD600 reference: median of DMSO wells 0.264, cell-free background 0.041
[7] = arabinose 100000 nM, raw OD600 reference: median of DMSO wells 0.201, cell-free background 0.041
[8] = arabinose 1000000 nM, raw OD600 reference: median of DMSO wells 0.193, cell-free background 0.041
[9] = arabinose 10000000 nM, raw OD600 reference: median of DMSO wells 0.146, cell-free background 0.041
[10] = arabinose induction (level): High, raw OD600 reference: median of DMSO wells 0.331, cell-free background 0.041
[11] = arabinose induction (level): Low, raw OD600 reference: median of DMSO wells 0.417, cell-free background 0.041
[12] = arabinose induction (level): High, raw OD600 reference: median of DMSO wells […], cell-free background 0.041
[13] = arabinose induction (level): Low, raw OD600 reference: median of DMSO wells 0.227, cell-free background 0.041
[14] = arabinose 100 nM, raw OD600 reference: median of DMSO wells 0.413, cell-free background 0.052
[15] = arabinose 10000000 nM, raw OD600 reference: median of DMSO wells […], cell-free background 0.052

SMILES	growth [1]	growth (E. coli TESEC Mtb Alr [2]; [5])	growth (E. coli TESEC Mtb Alr [2]; [6])	growth (E. coli TESEC Mtb Alr [2]; [7])	growth (E. coli TESEC Mtb Alr [2]; [8])	growth (E. coli TESEC Mtb Alr [2]; [9])	growth (E. coli TESEC Mtb Asd; [10])	growth (E. coli TESEC Mtb Asd; [11])	growth (E. coli TESEC Mtb DapB; [12])	growth (E. coli TESEC Mtb DapB; [13])	growth [3]	growth (E. coli TESEC Mtb Alr [4]; [14])	growth (E. coli TESEC Mtb Alr [4]; [15])
CC[C@@]1(O)C(=O)OCc2c1cc1n(c2=O)Cc2cc3ccccc3nc2-1 [Camptothecine (S,+)]	0.2398 ± 0.0022	0.28 ± 0.012	0.267 ± 0.0074	0.192 ± 0.016	0.184 ± 0.0026	0.141 ± 0.0034	0.292 ± 0.075	0.43 ± 0.046	0.199 ± 0.01	0.228 ± 0.039	0.477 ± 0.033	0.465 ± 0.052	0.434 ± 0.031
CN1CCN(C(=O)OC2c3nccnc3C(=O)N2c2ccc(Cl)cn2)CC1 (configuration not stated) [Zopiclone]	0.222 ± 0.0047	0.284 ± 0.0071	0.246 ± 0.0053	0.183 ± 0.011	0.18 ± 0.0087	0.138 ± 0.0054	0.291 ± 0.062	0.358 ± 0.056	0.194 ± 0.0097	0.224 ± 0.04	0.454 ± 0.011	0.417 ± 0.009	0.357 ± 0.01
CCC1(CC)C(=O)C=CNC1=O [Pyrithyldione]	0.223 ± 0.0058	0.295 ± 0.026	0.289 ± 0.0059	0.207 ± 0.017	0.2322 ± 0.0018	0.152 ± 0.0058	0.398 ± 0.047	0.438 ± 0.018	0.205 ± 0.014	0.23 ± 0.01	0.458 ± 0.024	0.389 ± 0.009	0.398 ± 0.025
COc1ccc(CCN2CCC(Nc3nc4ccccc4n3Cc3ccc(F)cc3)CC2)cc1 [Astemizole]	0.041 ± 0.00045	0.0406 ± 0.00056	0.04013 ± 0.00025	0.0411 ± 0.0019	0.04007 ± 0.00031	0.0404 ± 0.0002	0.0477 ± 0.0029	0.053 ± 0.004	0.04653 ± 0.00032	0.0845 ± 0.059	0.0478 ± 0.00075	0.176 ± 0.22	0.0525 ± 0.0011
CCCCCC[C@H]1C(=O)O[C@H](C)[C@H](NC(=O)c2cccc(NC=O)c2O)C(=O)O[C@@H](C)[C@@H]1OC(=O)CC(C)C [Antimycin A]	0.191 ± 0.0077	0.203 ± 0.018	0.234 ± 0.0026	0.249 ± 0.022	0.125 ± 0.0067	0.159 ± 0.0018	0.24 ± 0.017	0.316 ± 0.12	0.15 ± 0.018	0.278 ± 0.058	0.428 ± 0.022	0.363 ± 0.0093	0.319 ± 0.02
O=C(NCNC(=O)NC1C(=O)NC(=O)N1CO)NC1C(=O)NC(=O)N1CO (configuration not stated) [Imidurea]	0.231 ± 0.0035	0.2874 ± 0.0013	0.289 ± 0.0059	0.193 ± 0.036	0.231 ± 0.022	0.135 ± 0.0032	0.336 ± 0.057	0.358 ± 0.074	0.207 ± 0.024	0.215 ± 0.032		0.44 ± 0.021	0.345 ± 0.012
CC(Cc1ccccc1)NCCC(c1ccccc1)c1ccccc1 (configuration not stated) [Prenylamine lactate]	0.04013 ± 0.00032	0.03927 ± 0.00035	0.0394 ± 0.0001	0.0405 ± 0.001	0.0393	0.0397 ± 0.00052	0.0468 ± 0.00058	0.0471 ± 0.00089	0.0466 ± 0.00036	0.04663 ± 0.00038	0.0478 ± 0.00061	0.276 ± 0.19	0.0499 ± 0.00064
CCN(C)C(=O)Oc1cccc([C@H](C)N(C)C)c1 [Rivastigmine]	0.243 ± 0.0069	0.293 ± 0.004	0.302 ± 0.0098	0.213 ± 0.02	0.19 ± 0.021	0.156 ± 0.0029	0.325 ± 0.068	0.343 ± 0.067	0.188 ± 0.01	0.281 ± 0.04		0.418 ± 0.0056	0.342 ± 0.016
